# PubChem BioAssay AID1159580 (chemical genetic matrix, 2015)
# Out of some 5,500 compounds screened, about 2,000 (36%) were called active. Not shown: some 18% with an inconclusive outcome. Some of the results follow. A number with no mark means an inactive call. No stated cut-off is given here; in the data, active means normalized growth mostly below about 0.91 (no sharp cut-off); inconclusive means no clear call, values can overlap the other calls; inactive means mostly above about 0.92.
# Experiment: chemical genetic growth profiling, strain panel (AID 1159580);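 further: tested at 20 µM; growth read once vehicle control cultures reached saturation at 30 °C; 1 = growth at the plate median or of vehicle wells; lower values mean less growth of the strain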
# Settings: S. cerevisiae deletion strains, growth OD
compound,measurement,setting,value
CC(C)c1ccc(NC(=S)NC(=O)c2ccccc2)cc1,normalized growth,"locus YAR019C, strain CDC15, active compounds read low",0.964
same,normalized growth,"locus YBL105C, strain PKC1, active compounds read low",0.952
same,normalized growth,"locus YBR135W, strain CKS1, active compounds read low",0.957
same,normalized growth,"locus YBR136W, strain MEC1, active compounds read low",0.963
same,normalized growth,"locus YBR160W, strain CDC28, active compounds read low",0.961
same,normalized growth,"locus YDL017W, strain CDC7, active compounds read low",0.96
same,normalized growth,"locus YDL028C, strain MPS1, active compounds read low",0.953
same,normalized growth,"locus YDL101C, strain DUN1, active compounds read low",0.96
same,normalized growth,"locus YDL108W, strain KIN28, active compounds read low",0.971
same,normalized growth,"locus YDL132W, strain cdc53, active compounds read low",0.953
same,normalized growth,"locus YDL214C, strain PRR2, active compounds read low",0.939
same,normalized growth,"locus YDR052C, strain DBF4, active compounds read low",0.962
same,normalized growth,"locus YDR054C, strain cdc34, active compounds read low",0.94
same,normalized growth,"locus YDR226W, strain ADK1, active compounds read low",0.955
same,normalized growth,"locus YDR477W, strain SNF1, active compounds read low",0.923
same,normalized growth,"locus YER123W, strain YCK3, active compounds read low",0.959
same,normalized growth,"locus YER133W, strain GLC7, active compounds read low",0.938
same,normalized growth,"locus YFL009W, strain cdc4, active compounds read low",0.952
same,normalized growth,"locus YFL029C, strain CAK1, active compounds read low",0.953
same,normalized growth,"locus YFR003C, strain YPI1, active compounds read low",0.961
same,normalized growth,"locus YFR019W, strain FAB1, active compounds read low",0.999
same,normalized growth,"locus YFR028C, strain CDC14, active compounds read low",0.958
same,normalized growth,"locus YGR040W, strain KSS1, active compounds read low",0.918
same,normalized growth,"locus YGR052W, strain FMP48, active compounds read low",1.03
same,normalized growth,"locus YGR092W, strain DBF2, active compounds read low",0.851
same,normalized growth,"locus YHR030C, strain SLT2, active compounds read low",0.797 (active)
same,normalized growth,"locus YHR079C, strain IRE1, active compounds read low",0.882
same,normalized growth,"locus YHR082C, strain KSP1, active compounds read low",0.974
same,normalized growth,"locus YHR205W, strain SCH9, active compounds read low",0.904
same,normalized growth,"locus YIL147C, strain SLN1, active compounds read low",0.963
same,normalized growth,"locus YJL095W, strain BCK1, active compounds read low",0.883
same,normalized growth,"locus YJL128C, strain PBS2, active compounds read low",0.94
same,normalized growth,"locus YJL157C, strain FAR1, active compounds read low",0.923
same,normalized growth,"locus YJR016C, strain ILV3, active compounds read low",0.958
same,normalized growth,"locus YJR066W, strain TOR1 (second series), active compounds read low",0.906
same,normalized growth,"locus YJR066W, strain TOR1, active compounds read low",0.891
same,normalized growth,"locus YKL048C, strain ELM1, active compounds read low",0.968
same,normalized growth,"locus YKL067W, strain YNK1, active compounds read low",0.953
same,normalized growth,"locus YKL101W, strain HSL1, active compounds read low",0.957
same,normalized growth,"locus YKL193C, strain SDS22, active compounds read low",0.954
same,normalized growth,"locus YKL203C, strain TOR2, active compounds read low",0.96
same,normalized growth,"locus YLR113W, strain HOG1, active compounds read low",0.919
same,normalized growth,"locus YLR133W, strain CKI1, active compounds read low",0.941
same,normalized growth,"locus YLR403W, strain SFP1, active compounds read low",0.879
same,normalized growth,"locus YML070W, strain DAK1, active compounds read low",0.97
same,normalized growth,"locus YMR001C, strain CDC5, active compounds read low",0.951
same,normalized growth,"locus YMR205C, strain PFK2 (second series), active compounds read low",0.956
same,normalized growth,"locus YMR277W, strain FCP1, active compounds read low",0.962
same,normalized growth,"locus YNL006W, strain LST8, active compounds read low",0.966
same,normalized growth,"locus YNL020C, strain ARK1, active compounds read low",0.926
same,normalized growth,"locus YNL161W, strain CBK1, active compounds read low",0.959
same,normalized growth,"locus YNL183C, strain NPR1, active compounds read low",0.957
same,normalized growth,"locus YNL207W, strain RIO2, active compounds read low",0.953
same,normalized growth,"locus YNL222W, strain SSU72, active compounds read low",0.959
same,normalized growth,"locus YNL307C, strain MCK1 (second series), active compounds read low",0.91
same,normalized growth,"locus YOL078W, strain AVO1, active compounds read low",0.956
same,normalized growth,"locus YOL136C, strain PFK27, active compounds read low",0.959
same,normalized growth,"locus YOR061W, strain CKA2, active compounds read low",0.904
same,normalized growth,"locus YOR119C, strain RIO1, active compounds read low",0.921
same,normalized growth,"locus YOR231W, strain MKK1, active compounds read low",0.911
same,normalized growth,"locus YOR329C, strain SCD5, active compounds read low",0.956
same,normalized growth,"locus YPL031C, strain PHO85, active compounds read low",0.898
same,normalized growth,"locus YPL153C, strain RAD53, active compounds read low",0.921
same,normalized growth,"locus YPL204W, strain HRR25, active compounds read low",0.933
same,normalized growth,"locus YPL209C, strain IPL1, active compounds read low",0.954
same,normalized growth,"locus YPL256C, strain CLN2, active compounds read low",0.92
same,normalized growth,"locus YPR025C, strain CCL1, active compounds read low",0.955
same,normalized growth,"locus YPR106W, strain ISR1, active compounds read low",0.958
same,normalized growth,"locus YPR111W, strain DBF20, active compounds read low",0.964
same,normalized growth,"strain NNK1, active compounds read low",0.967
same,normalized growth,"strain TSCII, active compounds read low",0.947
